Inconclusive results are not listed. Some compounds were tested as several samples or in several runs, with calls that do not always agree. Calls of active or inactive are those of the source. The calls were made as follows, unless noted: active = hit-call score of the fitted dose curve at least 0.9, where 1 is the maximum; inconclusive = response in the unintended direction; inactive = score below 0.9.
Tests used:
[1] = test system: Sodium/Iodide Symporter (NIS), SLC5A5 (gene 6528); assay: CPHEA_Stoker_NIS_Inhibition_RAIU: CPHEA's Radioactive Iodide Uptake (RAIU) Assay for Sodium/Iodide Symporter (NIS) Inhibition, Stoker and Laws Labs (AID 2283841)
Method in brief: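 HEK293T cells stably expressing human NIS (hNIS-HEK293T-EPA) were exposed to test chemicals at 0.001–100uM (0.5% final DMSO) with 125I at a final 329pM in HBSS/10mM HEPES pH 7.4. After 2 hours at room temperature and ice-cold washes, intracellular 125I was counted as CPM and normalized to DMSO wells.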

[2] = CPHEA_Stoker_NIS_Cytotoxicity: Cytotoxicity Assessment for CPHEA's Radioactive Iodide Uptake (RAIU) Assay for Sodium/Iodide Symporter (NIS) Inhibition, Stoker and Laws Labs (AID 2283897);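 as to AC50: active means loss of ATP signal versus DMSO meaning cytotoxicity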
Method in brief: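 hNIS-HEK293T-EPA human kidney cells were exposed for 2 hours at room temperature to test chemicals (0.001–100uM, 0.5% final DMSO) in HEPES-buffered HBSS, pH 7.4. Viability was read as ATP content by luciferase bioluminescence, loss of signal versus DMSO.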

[3] = target: Nuclear receptor subfamily 1 group I member 2 (Mus musculus) (UniProt O54915); assay: ATG_mPXR_XSP2: Attagene TRANS-FACTORIAL Multi-Species (XSP1) HepG2 Assay for mouse Pregnane X Receptor (PXR) (AID 2283831)
Method in brief: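 HepG2 cells transiently transfected with GAL4-UAS reporter units expressing chimeric NR-GAL4 proteins; reporter mRNA measured 24 h after dosing by RT-PCR with 6-FAM labelling and capillary electrophoresis, gain of signal relative to DMSO.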

[4] = target: zebrafish Thyroid Hormone Receptor alpha (TRa), thraa (gene 30670) (UniProt Q98867); assay: ATG_zfTRa_XSP2: Attagene TRANS-FACTORIAL Multi-Species (XSP1) HepG2 Assay for zebrafish Thyroid Hormone Receptor alpha (TRa) (AID 2283832);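 also: actives raise zebrafish TRa-Gal4 reporter transcript above DMSO baseline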
Method in brief: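 Transient transfection of human HepG2 with GAL4-UAS reporter units, then 24 h chemical treatment. RNA isolated, reverse-transcribed, PCR-amplified, FAM-labelled, HpaI-digested and run on capillary electrophoresis. Gain-of-signal relative to DMSO.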

[5] = test system: zebrafish Peroxisome Proliferator-activated Receptor gamma (PPARg), gene 557037; assay: ATG_zfPPARg_XSP2: Attagene TRANS-FACTORIAL Multi-Species (XSP2) HepG2 Assay for zebrafish Peroxisome Proliferator-activated Receptor gamma (PPARg) (AID 2283833);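 also: actives increase reporter signal over DMSO so AC50 reflects activation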
Method in brief: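 HepG2 cells transiently transfected with GAL4-UAS reporter units expressing a zebrafish PPARg–GAL4 chimera; compound exposure 24 h. Reporter mRNA quantified by RT-PCR with fluorescent labelling and capillary electrophoresis; gain of signal fitted relative to DMSO baseline.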

[6] = test system: turtle Thyroid Hormone Receptor, alpha (TRa), gene 101949057; assay: ATG_trTRa_XSP2: Attagene TRANS-FACTORIAL Multi-Species (XSP1) HepG2 Assay for turtle Thyroid Hormone Receptor, alpha (TRa) (AID 2283834);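 also: hits raise reporter mRNA over the DMSO baseline so AC50 marks activators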
Method in brief: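 HepG2 cells transiently transfected with multiplexed GAL4-UAS reporter units expressing chimeric NR-Gal4 proteins were dosed for 24 hours. Reporter mRNA was quantified by RT-PCR with 6-FAM labelling and capillary electrophoresis, gain of signal scored against DMSO.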

[7] = ATG_M_61_XSP2: Attagene TRANS-FACTORIAL Multi-Species (XSP2) HepG2 Assay for M61 Transcription Factor (Internal Marker) (AID 2283835; active = hit-call score of the fitted dose curve at least 0.9, where 1 is the maximum; inactive = score below 0.9;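 also: reporter mRNA of an internal background marker read by RT-PCR and capillary electrophoresis; active means a rise in signal above the DMSO baseline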)
Method in brief: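 First, HepG2 cells are transfected with reporter units under GAL4-UAS control. Next, chemicals are applied for 24 h. Then total RNA is reverse-transcribed, amplified, fluorescently labelled and sized by capillary electrophoresis, with gain of signal scored against DMSO.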

[8] = target: zebrafish Thyroid Hormone Receptor beta (TRb), thrb (gene 30607) (UniProt Q9PVE4); assay: ATG_zfTRb_XSP2: Attagene TRANS-FACTORIAL Multi-Species (XSP1) HepG2 Assay for zebrafish Thyroid Hormone Receptor beta (TRb) (AID 2283836)
Method in brief: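 Human liver HepG2, transient MRTU transfection (NR-Gal4 chimeras, GAL4-UAS reporters); 24 h compound exposure; total RNA → oligo(dT) RT → PCR → 6-FAM label → HpaI cut → CE fluorescence. DMSO = negative control/baseline.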

[9] = ATG_XTT_Cytotoxicity_XSP2: Cytotoxicity Assessment in the Attagene TRANS-FACTORIAL Multi-Species (XSP2) HepG2 Assay (AID 2283837)
Method in brief: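 HepG2 cells, transiently transfected with multiple reporter constructs, exposed to chemical for 24 h. Cell number assessed with XTT fluorescence read-out; loss of signal fitted relative to DMSO.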

[10] = target: human Thyroid hormone Receptor alpha (TRa), THRA (gene 7067) (UniProt P10827); assay: ATG_hTRa_XSP2: Attagene TRANS-FACTORIAL Multi-Species (XSP2) HepG2 Assay for human Thyroid hormone Receptor alpha (TRa) (AID 2283838)
Method in brief: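 HepG2 cells were transiently transfected with GAL4-UAS reporter units for chimeric human TRa-Gal4 and dosed for 24 hours, with 3 nM 6-alpha-fluorotestosterone and 1.5 nM norgestrel present. Reporter mRNA was quantified by RT-PCR, FAM labelling and capillary electrophoresis, with gain of signal fitted versus DMSO.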

[11] = target: frog Thyroid hormone Receptor alpha (TRa), thra-a (gene 397942) (UniProt P15204); assay: ATG_frTRa_XSP2: Attagene TRANS-FACTORIAL Multi-Species (XSP2) HepG2 Assay for frog Thyroid hormone Receptor alpha (TRa) (AID 2283839);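 as to AC50: AC50 reflects induction of frog TRa-driven reporter mRNA above DMSO baseline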
Method in brief: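 HepG2 cells transiently transfected with multiplexed GAL4-UAS reporter units expressing chimeric frog TRα-Gal4; reporter mRNA read 24 h after dosing by RT-PCR, FAM-labelled primer extension, HpaI digest and capillary electrophoresis. Gain of signal fitted versus DMSO.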

[12] = target: human Thyroid hormone Receptor beta (TRb), THRB (gene 7068) (UniProt P10828); assay: ATG_hTRb_XSP2: Attagene TRANS-FACTORIAL Multi-Species (XSP2) HepG2 Assay for human Thyroid hormone Receptor beta (TRb) (AID 2283840);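 also: actives raise reporter mRNA so potency reflects agonist-like gain of signal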
Method in brief: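 HepG2 cells were transiently transfected with GAL4-UAS multiplexed reporter units expressing chimeric NR-Gal4 proteins, dosed 24 h; reporter mRNA was quantified by RT-PCR, fluorescent labeling, HpaI digestion and capillary electrophoresis, fitted for gain of signal versus DMSO.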

[13] = target: mouse Peroxisome Proliferator-activated Receptor gamma (PPARg), Pparg (gene 19016) (UniProt P37238); assay: ATG_mPPARg_XSP2: Attagene TRANS-FACTORIAL Multi-Species (XSP2) HepG2 Assay for mouse Peroxisome Proliferator-activated Receptor gamma (PPARg) (AID 2283830);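 also: hits are gains in reporter mRNA above DMSO so AC50 marks activation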
Method in brief: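 HepG2 cells transiently transfected with GAL4-UAS reporter units for chimeric NR-Gal4 proteins including mouse PPARg, exposed 24 h; medium contained 3 nM 6-alpha-fluorotestosterone and 1.5 nM norgestrel. Reporter mRNA quantified by RT-PCR, HpaI digestion and capillary electrophoresis, vs DMSO.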

[14] = CEETOX_H295R_11DCORT_noMTC: CeeTox H295R High-throughput Steroidogenesis Assay for 11-Deoxycortisol (11DCORT), maximum tolerated concentration (MTC) filtered results only (AID 2283911; active = hit-call score of the fitted dose curve at least 0.9, where 1 is the maximum; inactive = score below 0.9); details: actives raise or lower the signal
Method in brief: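 HPLC-MS/MS read-out of 11-deoxycortisol after MTBE extraction of H295R medium. Cells: forskolin 10 uM pre-stimulation 48 h, chemical 48 h, 0.1% DMSO final. Bidirectional fit vs DMSO baseline; no MTC filtering.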

[15] = CEETOX_H295R_OHPREG_noMTC: CeeTox H295R High-throughput Steroidogenesis Assay for OH-Pregnenolone (OHPREG), maximum tolerated concentration (MTC) filtered results only (AID 2283912; active = hit-call score of the fitted dose curve at least 0.9, where 1 is the maximum; inactive = score below 0.9); details: actives raise or lower the signal
Method in brief: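 Steroidogenesis in H295R cells (OECD 456, modified): after 48 h forskolin priming and 48 h chemical treatment, secreted 17alpha-hydroxypregnenolone is measured by HPLC-MS/MS. Activity is fitted in both directions against DMSO; concentrations are not filtered by MTT-based MTC.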

[16] = CEETOX_H295R_OHPROG_noMTC: CeeTox H295R High-throughput Steroidogenesis Assay for OH-Progesterone (OHPROG), maximum tolerated concentration (MTC) filtered results only (AID 2283914; active = hit-call score of the fitted dose curve at least 0.9, where 1 is the maximum; inactive = score below 0.9); details: actives raise or lower the signal
Method in brief: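 Forskolin 10 uM, 48 h prestim → test cmpd in DMSO (0.1% final), 48 h → medium MTBE extraction → LC-MS/MS quant of 17alpha-OH-progesterone. Bidirectional fit vs DMSO; no MTT-based MTC filtering.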

[17] = CEETOX_H295R_CORTISOL_noMTC: CeeTox H295R High-throughput Steroidogenesis Assay for Cortisol, maximum tolerated concentration (MTC) filtered results only (AID 2283916; active = hit-call score of the fitted dose curve at least 0.9, where 1 is the maximum; inactive = score below 0.9); details: actives raise or lower the signal
Method in brief: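 Cortisol secretion measured by LC-MS/MS after 48 h chemical treatment (final 0.1% DMSO) of forskolin-primed (10 uM, 48 h) H295R cells; gain or loss fitted relative to DMSO, without maximum-tolerated-concentration filtering.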

[18] = CEETOX_H295R_CORTIC_noMTC: CeeTox H295R High-throughput Steroidogenesis Assay for Corticosterone (CORTIC), maximum tolerated concentration (MTC) filtered results only (AID 2283917; active = hit-call score of the fitted dose curve at least 0.9, where 1 is the maximum; inactive = score below 0.9); details: actives raise or lower the signal
Method in brief: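 Following OECD 456 with minor changes, H295R cultures received 10 uM forskolin for 48 h, then test chemical at 0.1% DMSO for 48 h. Media steroids were extracted and measured by LC-MS/MS.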

[19] = CEETOX_H295R_DOC_noMTC: CeeTox H295R High-throughput Steroidogenesis Assay for DOC, maximum tolerated concentration (MTC) filtered results only (AID 2283918; active = hit-call score of the fitted dose curve at least 0.9, where 1 is the maximum; inactive = score below 0.9); details: actives raise or lower the signal
Method in brief: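 11-Deoxycorticosterone secreted by human adrenal H295R cells quantified by HPLC-MS/MS after 48 h chemical exposure (0.1% DMSO), following 48 h 10 uM forskolin prestimulation. Concentrations not filtered by MTT-derived MTC; bidirectional fitting.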

[20] = CEETOX_H295R_ANDR_noMTC: CeeTox H295R High-throughput Steroidogenesis Assay for Androstenedione (ANDR), maximum tolerated concentration (MTC) filtered results only (AID 2283915; active = hit-call score of the fitted dose curve at least 0.9, where 1 is the maximum; inactive = score below 0.9); details: actives raise or lower the signal
Method in brief: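 H295R cells, passage 10 or below, prestimulated 48 h with 10 uM forskolin, then exposed 48 h to chemical in 0.1% DMSO. Medium androstenedione extracted with MTBE, quantified by HPLC-MS/MS; concentrations not MTC-filtered; bidirectional fit versus DMSO.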

Measured: AC50

human Thyroid hormone Receptor alpha (TRa), THRA (gene 7067), sequence (P10827 whole entry, looked up, the tested form may be a part): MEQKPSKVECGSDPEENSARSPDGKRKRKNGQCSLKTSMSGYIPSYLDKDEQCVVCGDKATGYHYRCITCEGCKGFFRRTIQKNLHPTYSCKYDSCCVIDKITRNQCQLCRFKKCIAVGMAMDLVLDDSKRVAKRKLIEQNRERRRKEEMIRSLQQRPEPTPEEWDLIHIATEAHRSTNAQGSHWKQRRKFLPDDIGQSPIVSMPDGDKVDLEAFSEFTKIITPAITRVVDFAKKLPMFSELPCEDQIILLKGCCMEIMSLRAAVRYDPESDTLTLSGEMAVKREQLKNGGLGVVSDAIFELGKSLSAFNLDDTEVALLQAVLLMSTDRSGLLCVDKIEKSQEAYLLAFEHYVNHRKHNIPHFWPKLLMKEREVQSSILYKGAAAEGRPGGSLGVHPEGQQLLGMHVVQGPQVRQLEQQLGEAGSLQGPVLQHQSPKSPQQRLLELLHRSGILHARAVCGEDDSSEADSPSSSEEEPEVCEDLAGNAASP
zebrafish Thyroid Hormone Receptor alpha (TRa), thraa (gene 30670), sequence (Q98867 whole entry, looked up, the tested form may be a part): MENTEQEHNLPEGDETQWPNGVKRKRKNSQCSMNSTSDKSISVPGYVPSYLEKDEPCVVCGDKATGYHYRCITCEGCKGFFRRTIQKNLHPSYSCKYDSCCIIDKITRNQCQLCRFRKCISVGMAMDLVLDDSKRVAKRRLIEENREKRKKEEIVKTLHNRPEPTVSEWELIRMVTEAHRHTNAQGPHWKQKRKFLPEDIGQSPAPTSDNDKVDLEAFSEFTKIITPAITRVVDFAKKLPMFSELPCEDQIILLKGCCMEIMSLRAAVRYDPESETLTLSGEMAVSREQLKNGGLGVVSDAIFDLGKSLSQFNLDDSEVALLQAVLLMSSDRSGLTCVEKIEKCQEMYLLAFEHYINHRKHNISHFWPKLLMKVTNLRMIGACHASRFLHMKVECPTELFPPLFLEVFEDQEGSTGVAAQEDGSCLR
zebrafish Thyroid Hormone Receptor beta (TRb), thrb (gene 30607), sequence (Q9PVE4 whole entry, looked up, the tested form may be a part): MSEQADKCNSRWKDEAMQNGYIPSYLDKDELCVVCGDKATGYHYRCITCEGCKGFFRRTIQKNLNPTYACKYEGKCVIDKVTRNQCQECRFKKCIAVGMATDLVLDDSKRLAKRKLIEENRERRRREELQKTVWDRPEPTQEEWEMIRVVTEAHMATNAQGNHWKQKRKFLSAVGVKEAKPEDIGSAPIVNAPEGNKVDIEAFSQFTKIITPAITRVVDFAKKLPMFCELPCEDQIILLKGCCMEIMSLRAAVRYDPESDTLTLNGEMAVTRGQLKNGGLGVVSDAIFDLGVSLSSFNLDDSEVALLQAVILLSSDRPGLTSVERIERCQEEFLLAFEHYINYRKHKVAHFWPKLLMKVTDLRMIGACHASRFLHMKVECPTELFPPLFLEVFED
human Thyroid hormone Receptor beta (TRb), THRB (gene 7068), sequence (P10828 whole entry, looked up, the tested form may be a part): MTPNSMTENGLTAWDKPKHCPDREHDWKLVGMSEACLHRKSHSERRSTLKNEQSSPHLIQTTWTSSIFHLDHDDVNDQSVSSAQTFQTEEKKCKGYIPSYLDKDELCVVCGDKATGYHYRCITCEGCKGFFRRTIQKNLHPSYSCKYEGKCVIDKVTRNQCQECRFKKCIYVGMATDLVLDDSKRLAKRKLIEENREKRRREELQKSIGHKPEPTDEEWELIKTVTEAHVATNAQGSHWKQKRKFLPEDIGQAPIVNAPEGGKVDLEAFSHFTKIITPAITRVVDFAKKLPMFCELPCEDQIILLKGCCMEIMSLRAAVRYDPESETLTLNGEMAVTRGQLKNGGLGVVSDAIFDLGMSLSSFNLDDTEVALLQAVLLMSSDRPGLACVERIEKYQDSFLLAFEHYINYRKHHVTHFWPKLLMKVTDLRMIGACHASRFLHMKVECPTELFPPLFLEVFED
mouse Peroxisome Proliferator-activated Receptor gamma (PPARg), Pparg (gene 19016), sequence (P37238 whole entry, looked up, the tested form may be a part): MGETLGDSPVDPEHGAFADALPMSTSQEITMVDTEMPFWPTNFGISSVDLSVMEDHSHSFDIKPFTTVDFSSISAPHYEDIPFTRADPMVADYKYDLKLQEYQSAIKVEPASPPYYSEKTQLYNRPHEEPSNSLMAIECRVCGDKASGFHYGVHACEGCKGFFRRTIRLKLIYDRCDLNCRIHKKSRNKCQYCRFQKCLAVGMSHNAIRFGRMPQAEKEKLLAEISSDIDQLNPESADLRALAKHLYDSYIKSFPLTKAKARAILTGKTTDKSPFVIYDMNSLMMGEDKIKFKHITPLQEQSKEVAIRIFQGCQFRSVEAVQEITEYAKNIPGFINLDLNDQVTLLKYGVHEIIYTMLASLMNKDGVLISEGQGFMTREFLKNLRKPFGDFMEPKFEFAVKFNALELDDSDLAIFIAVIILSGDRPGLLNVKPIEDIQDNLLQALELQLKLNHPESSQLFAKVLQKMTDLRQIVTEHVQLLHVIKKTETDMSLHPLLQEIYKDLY
frog Thyroid hormone Receptor alpha (TRa), thra-a (gene 397942), sequence (P15204 whole entry, looked up, the tested form may be a part): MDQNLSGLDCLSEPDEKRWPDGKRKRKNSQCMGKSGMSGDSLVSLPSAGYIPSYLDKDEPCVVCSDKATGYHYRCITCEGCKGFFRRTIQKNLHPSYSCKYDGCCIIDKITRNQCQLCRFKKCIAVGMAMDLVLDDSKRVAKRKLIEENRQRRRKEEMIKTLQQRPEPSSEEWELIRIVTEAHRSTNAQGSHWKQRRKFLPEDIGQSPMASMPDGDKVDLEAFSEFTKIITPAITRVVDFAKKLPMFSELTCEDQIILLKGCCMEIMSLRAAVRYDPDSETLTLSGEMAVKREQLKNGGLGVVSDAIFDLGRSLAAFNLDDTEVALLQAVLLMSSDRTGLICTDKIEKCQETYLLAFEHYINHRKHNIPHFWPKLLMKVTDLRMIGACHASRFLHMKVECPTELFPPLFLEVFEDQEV
Nuclear receptor subfamily 1 group I member 2 (Mus musculus), sequence (O54915 whole entry, looked up, the tested form may be a part): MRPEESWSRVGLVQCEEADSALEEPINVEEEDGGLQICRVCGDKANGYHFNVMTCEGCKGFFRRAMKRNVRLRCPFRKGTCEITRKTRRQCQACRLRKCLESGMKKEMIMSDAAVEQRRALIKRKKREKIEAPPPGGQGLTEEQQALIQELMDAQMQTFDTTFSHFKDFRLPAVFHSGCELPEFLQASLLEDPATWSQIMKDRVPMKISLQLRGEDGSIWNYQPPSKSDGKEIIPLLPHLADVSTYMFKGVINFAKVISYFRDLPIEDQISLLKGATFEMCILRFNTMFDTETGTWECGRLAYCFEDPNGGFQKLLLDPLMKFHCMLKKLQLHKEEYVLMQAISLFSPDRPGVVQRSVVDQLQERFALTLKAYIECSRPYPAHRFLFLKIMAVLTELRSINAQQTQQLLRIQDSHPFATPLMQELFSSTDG

CCOC(=O)O[C@H](C)OC(=O)c1ccc2c(c1)cc(C(=O)NC1CCN(C(C)C)CC1)n2Cc1cc(-c2ccc(Cl)s2)on1
active: [2] 9.92 µM
inactive: [1]

CC(C)(C)c1csc(-c2cc3cc(OCc4ccccc4CC(=O)O)ccc3o2)n1
active: [1] 50 µM | [2] 9.92 µM

O=c1c(-c2ccc(O)cc2)coc2cc(O)cc(O)c12
inactive: [3] | [4] | [5] | [6] | [7] | [8] | [9] | [10] | [11] | [12]

CCCCOC(=O)c1ccc(O)cc1
inactive: [2]

CC(C)(c1cc(Br)c(O)c(Br)c1)c1cc(Br)c(O)c(Br)c1
active: [13] 3.77 µM | [5] 14.4 µM | [11] 5.76 µM | [1] 82.4 µM | [2] 13.6 µM
inactive: [4] | [6] | [7] | [8] | [10] | [12]

Clc1ccccc1C(c1ccccc1)(c1ccccc1)n1ccnc1
active: [1] 50 µM | [2] 9.92 µM

CCCCOC(=O)CC(CC(=O)OCCCC)(OC(C)=O)C(=O)OCCCC
inactive: [2]

c1ccc(C[n+]2cccc3ccccc32)cc1
inactive: [14] | [15] | [16] | [17] | [18] | [19]

CC1(C)NC(=O)N(c2ccc([N+](=O)[O-])c(C(F)(F)F)c2)C1=O
active: [3] 100 µM | [11] 66.4 µM | [12] 148 µM
inactive: [13] | [3] | [4] | [6] | [8] | [9] | [10] | [11] | [12]

CCN(Cc1cccnc1)C(=O)c1cccc(Cl)c1[C@]1(C)C(=O)N(Cc2ccc(OC)cc2OC)c2ccc(Cl)cc21
inactive: [2]

C[C@]12CC[C@@H]3c4ccc(O)cc4CC[C@H]3[C@@H]1CCC2=O
inactive: [7] | [11]

NCc1cccc(C2CCN(C(=O)c3ccc(C#Cc4ccccc4F)o3)CC2)c1
active: [2] 16.3 µM
inactive: [1]

Clc1cc(Cl)c2c(c1)N=C1CCCCCN1C2
inactive: [1] | [2]

COc1cc(C(=O)NC2CCN(C)CC2)ccc1Nc1ncc2c(n1)N(C1CCCC1)CC(F)(F)C(=O)N2C
inactive: [1] | [2]

CC(C)(C)c1cc(/C=C2\SC(N)=NC2=O)cc(C(C)(C)C)c1O
inactive: [1]
active: [2] 4.96 µM

O=C(O)c1ccccc1C(=O)OCc1ccccc1
inactive: [14] | [15] | [16] | [20] | [17] | [18] | [19]

NC(=O)c1nc(-c2cccc(-c3cc(F)ccc3OCC(F)(F)C(F)(F)F)c2)n[nH]1
active: [1] 50 µM
